Measurements taken from ChEMBL document CHEMBL1961873, “Compounds: GSK PKIS; Assays: Nanosyn kinase panel” (2012).

Tests used:
[1] = target: Tyrosine-protein kinase SYK (Homo sapiens) (UniProt P43405); settings: at 1 µM
[2] = target: T1, Tyrosine-protein kinase Tec (Homo sapiens) (UniProt P42680); settings: at 0.1 µM
T1 sequence (whole entry): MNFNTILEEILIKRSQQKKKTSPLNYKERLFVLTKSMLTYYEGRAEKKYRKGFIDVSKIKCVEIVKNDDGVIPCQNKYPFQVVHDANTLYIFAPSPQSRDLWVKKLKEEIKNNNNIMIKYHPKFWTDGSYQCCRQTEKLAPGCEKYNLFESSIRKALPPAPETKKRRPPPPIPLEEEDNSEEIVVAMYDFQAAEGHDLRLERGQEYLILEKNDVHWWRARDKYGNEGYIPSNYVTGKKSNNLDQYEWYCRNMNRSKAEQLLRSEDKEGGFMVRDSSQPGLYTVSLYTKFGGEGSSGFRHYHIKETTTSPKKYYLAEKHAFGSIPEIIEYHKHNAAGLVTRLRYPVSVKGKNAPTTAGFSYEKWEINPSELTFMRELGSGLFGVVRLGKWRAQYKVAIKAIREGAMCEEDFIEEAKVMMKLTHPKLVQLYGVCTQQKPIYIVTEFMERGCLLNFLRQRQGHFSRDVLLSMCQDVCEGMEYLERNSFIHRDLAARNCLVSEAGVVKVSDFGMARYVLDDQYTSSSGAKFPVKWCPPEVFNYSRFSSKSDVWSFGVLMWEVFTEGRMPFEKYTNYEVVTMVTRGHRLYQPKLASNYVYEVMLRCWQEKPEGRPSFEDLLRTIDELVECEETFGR

[3] = target: T1, Tyrosine-protein kinase Tec (Homo sapiens); settings: at 1 µM
[4] = target: Angiopoietin-1 receptor (Homo sapiens) (UniProt Q02763); settings: at 0.1 µM
Chain of Angiopoietin-1 receptor (Homo sapiens) (Q02763 whole entry): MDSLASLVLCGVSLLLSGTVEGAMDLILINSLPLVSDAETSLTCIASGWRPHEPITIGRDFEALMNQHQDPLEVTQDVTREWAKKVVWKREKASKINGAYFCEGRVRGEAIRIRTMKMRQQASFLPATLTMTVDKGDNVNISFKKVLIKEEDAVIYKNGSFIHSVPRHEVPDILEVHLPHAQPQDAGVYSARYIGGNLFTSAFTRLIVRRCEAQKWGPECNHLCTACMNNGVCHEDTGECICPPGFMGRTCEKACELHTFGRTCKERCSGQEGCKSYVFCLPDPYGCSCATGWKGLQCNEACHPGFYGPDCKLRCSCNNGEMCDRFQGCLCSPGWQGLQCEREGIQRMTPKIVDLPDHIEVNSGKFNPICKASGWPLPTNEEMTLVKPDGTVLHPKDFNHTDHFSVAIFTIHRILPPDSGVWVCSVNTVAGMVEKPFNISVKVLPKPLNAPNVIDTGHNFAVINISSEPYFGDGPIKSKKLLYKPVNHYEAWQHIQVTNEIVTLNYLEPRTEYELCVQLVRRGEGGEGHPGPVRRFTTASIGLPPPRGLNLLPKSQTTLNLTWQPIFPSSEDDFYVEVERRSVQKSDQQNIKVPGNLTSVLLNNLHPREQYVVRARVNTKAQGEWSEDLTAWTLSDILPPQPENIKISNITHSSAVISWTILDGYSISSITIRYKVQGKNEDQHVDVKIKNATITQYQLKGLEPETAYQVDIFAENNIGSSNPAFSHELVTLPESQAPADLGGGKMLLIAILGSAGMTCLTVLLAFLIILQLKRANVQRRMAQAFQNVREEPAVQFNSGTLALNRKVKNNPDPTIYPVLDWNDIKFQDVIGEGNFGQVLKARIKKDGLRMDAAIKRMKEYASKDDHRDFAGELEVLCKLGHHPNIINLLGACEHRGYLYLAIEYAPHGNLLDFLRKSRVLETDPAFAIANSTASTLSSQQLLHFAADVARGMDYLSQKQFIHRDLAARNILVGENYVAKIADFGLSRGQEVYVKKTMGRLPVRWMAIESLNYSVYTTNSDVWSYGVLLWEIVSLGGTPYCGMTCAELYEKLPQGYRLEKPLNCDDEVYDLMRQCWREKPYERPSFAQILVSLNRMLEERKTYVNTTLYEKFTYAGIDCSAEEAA

[5] = target: Angiopoietin-1 receptor (Homo sapiens) (UniProt Q02763); settings: at 1 µM
[6] = target: T2, Non-receptor tyrosine-protein kinase TNK1 (Homo sapiens) (UniProt Q13470); settings: at 0.1 µM
T2 sequence (whole entry): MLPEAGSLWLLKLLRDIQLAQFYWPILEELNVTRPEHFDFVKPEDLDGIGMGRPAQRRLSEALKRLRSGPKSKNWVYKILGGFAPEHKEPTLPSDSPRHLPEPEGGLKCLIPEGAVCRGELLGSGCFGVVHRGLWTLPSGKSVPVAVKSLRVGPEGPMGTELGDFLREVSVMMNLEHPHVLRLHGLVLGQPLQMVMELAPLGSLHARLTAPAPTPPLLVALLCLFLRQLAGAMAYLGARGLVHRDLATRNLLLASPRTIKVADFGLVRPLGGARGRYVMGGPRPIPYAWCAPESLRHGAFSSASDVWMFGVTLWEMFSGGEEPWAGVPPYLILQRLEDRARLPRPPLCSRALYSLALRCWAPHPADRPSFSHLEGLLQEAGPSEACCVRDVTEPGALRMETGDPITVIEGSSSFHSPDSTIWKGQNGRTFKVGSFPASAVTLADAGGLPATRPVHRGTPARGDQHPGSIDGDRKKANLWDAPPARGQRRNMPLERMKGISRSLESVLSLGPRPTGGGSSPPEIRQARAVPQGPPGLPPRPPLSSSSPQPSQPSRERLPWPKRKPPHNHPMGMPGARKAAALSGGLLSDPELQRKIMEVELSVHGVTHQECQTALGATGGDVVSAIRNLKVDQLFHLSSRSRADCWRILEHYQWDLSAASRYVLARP

[7] = target: T2, Non-receptor tyrosine-protein kinase TNK1 (Homo sapiens); settings: at 1 µM
[8] = target: Activated CDC42 kinase 1 (Homo sapiens) (UniProt Q07912); settings: at 0.1 µM
Chain of Activated CDC42 kinase 1 (Homo sapiens) (Q07912 whole entry, looked up): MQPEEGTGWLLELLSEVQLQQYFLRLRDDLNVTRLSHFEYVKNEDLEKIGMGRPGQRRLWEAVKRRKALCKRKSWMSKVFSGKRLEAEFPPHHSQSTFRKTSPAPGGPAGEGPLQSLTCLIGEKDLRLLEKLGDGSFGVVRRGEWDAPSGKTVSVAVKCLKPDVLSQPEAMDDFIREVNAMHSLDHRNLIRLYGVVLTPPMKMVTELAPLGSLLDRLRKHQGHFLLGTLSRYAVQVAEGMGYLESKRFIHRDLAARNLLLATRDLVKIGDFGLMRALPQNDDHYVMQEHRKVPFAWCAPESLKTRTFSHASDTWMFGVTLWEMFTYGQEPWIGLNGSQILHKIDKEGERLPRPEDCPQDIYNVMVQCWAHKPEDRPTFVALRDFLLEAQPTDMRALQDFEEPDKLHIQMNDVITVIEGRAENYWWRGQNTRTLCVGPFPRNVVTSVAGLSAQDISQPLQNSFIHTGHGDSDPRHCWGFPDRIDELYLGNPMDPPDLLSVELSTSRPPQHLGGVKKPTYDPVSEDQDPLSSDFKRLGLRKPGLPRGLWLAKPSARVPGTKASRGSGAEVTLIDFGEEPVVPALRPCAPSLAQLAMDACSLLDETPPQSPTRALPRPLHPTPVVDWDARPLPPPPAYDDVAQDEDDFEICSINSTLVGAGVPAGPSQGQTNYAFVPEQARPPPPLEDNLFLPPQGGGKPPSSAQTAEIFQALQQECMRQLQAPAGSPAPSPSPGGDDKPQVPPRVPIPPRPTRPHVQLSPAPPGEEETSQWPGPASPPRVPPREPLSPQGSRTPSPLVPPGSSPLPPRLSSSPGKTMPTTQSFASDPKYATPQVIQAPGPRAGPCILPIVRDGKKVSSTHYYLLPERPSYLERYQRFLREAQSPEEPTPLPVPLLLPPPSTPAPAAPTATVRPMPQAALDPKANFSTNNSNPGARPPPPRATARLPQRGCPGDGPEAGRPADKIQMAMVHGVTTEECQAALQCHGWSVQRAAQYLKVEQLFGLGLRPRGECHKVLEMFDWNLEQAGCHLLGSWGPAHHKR

[9] = target: Activated CDC42 kinase 1 (Homo sapiens) (UniProt Q07912); settings: at 1 µM
[10] = target: High affinity nerve growth factor receptor (Homo sapiens) (UniProt P04629); settings: at 0.1 µM;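 further: each value is a mean of replicate percent inhibition readings against TRKA kinase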
Chain of High affinity nerve growth factor receptor (Homo sapiens) (P04629 33-796 limits assumed): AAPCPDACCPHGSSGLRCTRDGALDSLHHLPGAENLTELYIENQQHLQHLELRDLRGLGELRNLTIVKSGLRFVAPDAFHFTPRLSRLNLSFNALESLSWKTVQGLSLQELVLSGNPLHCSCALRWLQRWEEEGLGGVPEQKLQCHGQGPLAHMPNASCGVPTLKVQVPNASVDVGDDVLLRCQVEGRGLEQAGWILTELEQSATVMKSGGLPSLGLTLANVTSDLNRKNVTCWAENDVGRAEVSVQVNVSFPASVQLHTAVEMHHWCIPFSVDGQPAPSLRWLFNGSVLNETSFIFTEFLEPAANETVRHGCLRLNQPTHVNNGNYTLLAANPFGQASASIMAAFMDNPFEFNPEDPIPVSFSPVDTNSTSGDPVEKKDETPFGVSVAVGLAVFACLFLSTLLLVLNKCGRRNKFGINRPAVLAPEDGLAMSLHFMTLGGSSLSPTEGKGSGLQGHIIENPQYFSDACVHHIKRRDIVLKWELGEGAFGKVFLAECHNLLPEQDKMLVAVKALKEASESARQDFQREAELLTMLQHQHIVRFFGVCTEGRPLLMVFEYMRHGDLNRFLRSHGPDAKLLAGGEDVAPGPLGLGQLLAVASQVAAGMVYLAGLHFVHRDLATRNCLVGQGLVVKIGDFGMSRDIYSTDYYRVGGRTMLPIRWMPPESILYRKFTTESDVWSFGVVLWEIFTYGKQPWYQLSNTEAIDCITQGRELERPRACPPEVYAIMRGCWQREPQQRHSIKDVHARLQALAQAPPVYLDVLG

| SMILES | inhibition [1] | inhibition [2] | inhibition [3] | inhibition [4] | inhibition [5] | inhibition [6] | inhibition [7] | inhibition [8] | inhibition [9] | inhibition [10] |
| --- | --- | --- | --- | --- | --- | --- | --- | --- | --- | --- |
| NC(=O)c1sc(-n2cnc3cc(C(F)(F)F)ccc32)cc1OCc1ccccc1Br | 1.46% | 1.68% | 3.28% | 2.07% | 3.72% | 1.72% | 5.51% | 0.49% | 1.45% | -0.62% |
| CCn1c(-c2nonc2N)nc2c(C#CC(C)(C)O)nc(O[C@@H](CN)c3ccccc3)cc21 | 0.56% | 0.79% | 5.82% | 2.63% | 11.4% | -3.17% | -3.26% | -0.88% | -1.74% | -3.19% |
| COc1cccc(-n2ncc3c(N/N=C/c4ccncc4)ncnc32)c1 | 9.95% | 6.13% | 17.2% | 6.02% | 37.5% | 10.1% | 52.3% | 2.06% | 9.3% | 3.46% |
| NS(=O)(=O)c1ccc(-c2ccc3c(NC(=O)C4CC4)n[nH]c3c2)cc1 | -2.49% | 4.93% | 10.3% | 1.08% | 6.97% | 2.11% | 4.7% | 1.28% | 1.95% | 3.82% |
| CCn1c(-c2nonc2N)nc2c(C#CCN)ncc(OCCCN)c21 | -0.1% | -2.6% | -1.5% | 0.84% | -0.39% | 2.24% | 10.6% | -0.12% | 0.81% | -3.88% |
| Cc1cc(-c2ccco2)cc(C)c1/C=C/c1cncc(-c2nn[nH]n2)c1 | -0.41% | -0.18% | 4.27% | 2.4% | 5.27% | 14.2% | 75.2% | 0.58% | 3.5% | -2.1% |
| CCn1c(-c2nonc2N)nc2c(C#CC(C)(C)O)ncc(OC[C@@H]3CCCN3)c21 | -4.11% | 0.03% | 1.67% | -0.35% | 4.39% | 2.04% | 1.67% | -0.73% | -0.46% | -2.99% |
| Fc1ccc(-c2ncn(C3CCNCC3)c2-c2ccnc(Oc3ccccc3)n2)cc1 | 0.47% | -3.67% | -1.69% | -0.49% | 1.7% | 0.27% | 1.01% | -0.4% | 0.06% | 1.92% |
| COc1cc2c(cc1Nc1nc(Nc3ccsc3C(N)=O)c3cc[nH]c3n1)N(C(=O)CN(C)C)CCC2 | 11.2% | -0.19% | 4.36% | 6.04% | 10.5% | 32.3% | 80.2% | 0.24% | 13.2% | – |
| COc1cccc(COc2cc(-n3cnc4ccccc43)sc2C(N)=O)c1 | -4.12% | -0.82% | 0.59% | -1.48% | 3.47% | 0.87% | 12.1% | -0.46% | 0.57% | -2.49% |
| NS(=O)(=O)c1ccc(N/C=C2\C(=O)Nc3ccc4ncsc4c32)cc1 | -8.48% | 1.96% | 10.6% | 0.38% | 10.4% | 6.89% | 37.8% | 0.75% | 1.83% | 9.04% |
| CCn1c(-c2nonc2N)nc2c(C#CC(C)(C)O)ncc(OCC3CCNCC3)c21 | -0.6% | -0.71% | 0.43% | 0.65% | 3.85% | 1.75% | 10.6% | 0.81% | 1.2% | 3.1% |
| COc1cc(C=NNc2ncnc3c2cnn3Cc2ccccc2)ccc1O | -4.26% | -0.99% | 16.4% | 3.65% | 31.7% | – | -2.22% | -1.7% | 0.03% | -2.9% |
| Nc1nonc1-c1nc2cnccc2n1C1CCCCC1 | -0.01% | -0.6% | 1.22% | 1.78% | 3.18% | -1.33% | 20.8% | -1.67% | -1.55% | -1.55% |
